Test results from ChEMBL document CHEMBL1201862, “PubChem BioAssay data set” (2004).
The whole screen tested about 57,000 sequences, of which about 4,200 (7.4%) were called active. Cut-off read from the data, not from the text of the source: active = GI50 up to about 1.1 µM and inactive = higher. A selection follows. Results with a measured potency or affinity are listed apart.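 Tested at 5 concentrations; 48 h exposure; 96-well plates; endpoints linearly interpolated, else capped at highest concentration. Here, GI50 denotes the concentration required for 50% inhibition of growth.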

tested on: UACC-62; assay: NCI tumour cell line growth inhibition, 48 h

| Substance | GI50 [µM] |
| --- | --- |
| [Bis(aminomethyl)tetramethylenesilane]dichloropaltinum(II), CHEMBL2146205 | 16 |
| [Bis(aminomethyl)ethylmethylsilane]tetrachloroplatinum(IV), CHEMBL2146192 | 2.39 |
| CISPLATIN, CHEMBL11359 | 1.18 |
| [Bis(aminomethyl)dimethylsilane]tetrachloroplatinum(IV), CHEMBL2146190 | 4.57 |
| [Bis(aminomethyl)diethylsilane]tetrachloroplatinum(IV), CHEMBL2146203 | 3.93 |
| [Bis(aminomethyl)pentamethylenesilane]tetrachloropaltinum(IV), CHEMBL2146204 | 0.935 |
| cis-Bis[[(trimethylsilyl)methyl]amino]tetrachloroplatinum(IV), CHEMBL2146191 | 5.21 |
| [Bis(aminomethyl)pentamethylenesilane]dichloropaltinum(II), CHEMBL2146202 | 2.72 |
| [Bis(aminomethyl)dimethylsilane]dichloroplatinum (II), CHEMBL2146201 | 15.3 |
| mu-(1,7-nanodiamine-N,N')bis-(cis-aminedichloroplatimum (II)), CHEMBL2146215 | 3.44 |
| [Bis(aminomethyl)tetramethylenesilane]tetrachloropaltinum(IV), CHEMBL2146189 | 3.87 |
